Bioassay records: PubChem BioAssay, Broad Institute
Only a selection was taken, and hits are over-represented in it overall.
A1 inhib: inducers of caspase activity in MEF A1-2A-BIM cells, primary screen, A1 inhibitor project, cell-based, CaspaseGlo luminescence; caspase-Glo luminescence, 3 h; percent of clofoctol signal, DMSO as zero; caspase activation, % (concentration not given with the values); 0.51% of 21,000 active;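 active = most replicate scores above 10, or exactly half above 10 with mean activity above 10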;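 note: effector caspase 3 and 7 activity cleaving a DEVD luciferin substrate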
A number is an active result; 0 = inactive.

SMILES | A1 inhib
CCn1nc(C)cc1C(=O)Sc1ccccc1Cl | 0
CCOc1ccc(NC(=O)CNS(=O)(=O)c2ccc3c(c2)C(C)(C)C(=O)N3C)cc1 | 0
FC(F)(F)c1ccc(Oc2ccc(Oc3ccc(C(F)(F)F)cn3)cc2)nc1 | 0
O=C(NCc1ccco1)c1ccc(Cn2c(=S)[nH]c3ccc(Br)cc3c2=O)cc1 | 0
Cc1ccc(C2SCC(C(=O)O)N2C(=O)c2cccc(Cl)c2)cc1 (stereo not drawn) | 0
CCOC(=O)c1sc2nc(SCC(=O)c3ccc(Br)cc3)n(N)c(=O)c2c1C | 0
Cc1c(C(=O)Nc2ccc(S(=O)(=O)N3CCCCC3C)cc2)oc2ccccc12 (stereo not drawn) | 0
CC(=O)NCCOc1ccc(C2CCCCC2)cc1 | 0
Cc1c(C(=O)Nc2ccccc2Br)oc2ccc(S(=O)(=O)N3CCCC3)cc12 | 60.0
CCOc1ccc2c3c(c(=O)oc2c1C)CCC3 | 0
Cc1nn(Cc2nnc(-c3cc(C(F)(F)F)cc(C(F)(F)F)c3)o2)c(C)c1Br | 0
CC12CC3(C)CC(C)(C1)CC(CN=Cc1ccc(O)cc1)(C2)C3 | 12.8
COc1cccc(NC(=O)COc2ccccc2OC)c1 | 0
COc1ccc(CC(=O)NN2CCN(c3ccccc3)CC2)cc1 | 0
CCOC(=O)c1cc(CC)sc1NC(=S)Nc1ccccc1C(F)(F)F | 0
O=c1c(Cc2ccccc2OCc2ccccc2)coc2ccccc12 | 0
COc1ccc(C(=O)Nc2ccc(-c3cn4ccccc4n3)cc2)cc1 | 31.1
CCOC(CCn1c(SCc2cccc(F)c2)nc2ccccc2c1=O)OCC | 0
CCN(CC)c1nc2c(C)cccn2c(=O)c1/C=N/O | 0
COc1cc(OC)cc(-c2nc(N)c3c(C)c(-c4ccc(OC)c(OC)c4)sc3n2)c1 | 10.1
O=C(NC1CCCCCCC1)c1ccc(CNS(=O)(=O)c2ccc(F)cc2)cc1 | 0
O=C(O)CCN1C(=O)/C(=C/c2ccc(-c3ccc(Cl)cc3Cl)o2)SC1=S | 0
CCCN(CCC)S(=O)(=O)c1ccc(C(=O)NN)cc1 | 0
CCn1c2c(c3cc(C4CCCCC4)ccc31)CCC/C2=N\O | 15.3
Cn1c(=O)c(-c2nc(-c3ccccc3)cs2)cn(-c2ccccc2)c1=O | 0
SMILES | A1 inhib
Cc1[nH]c2ccccc2c1C(c1ccccc1)N1CCN(C)CC1 (stereo not drawn) | 65.7
N#Cc1c(N)nc(Sc2ccc(Cl)cc2)c(C#N)c1-c1ccccc1 | 42.5
COc1cccc(C2CC(c3cccs3)=NN2C(=O)CSc2nncn2C)c1OC (stereo not drawn) | 0
Cc1ccccc1C(=O)Nc1cccc(-c2cn3ccccc3n2)c1 | 0
CSc1nc(O)cc(=O)[nH]1 | 0
COc1cccc(-c2nnc(-c3ccccc3NS(=O)(=O)c3ccc(Cl)cc3)o2)c1 | 0
CS(=O)(=O)N(CC(=O)NCc1ccccc1)c1cc(C(F)(F)F)ccc1Cl | 0
CC(Oc1ccc(Cl)cc1Cl)C(=O)Nc1nc2c(s1)C(=O)CC(C)(C)C2 (stereo not drawn) | 0
CCOC(=O)c1c(NC(=O)CSc2cc(C)c3ccccc3n2)sc2c1CCC2 | 0
CC(=O)Nc1ncc2c(n1)CC(c1ccccc1)CC2=O (stereo not drawn) | 0
CCOC(=O)c1ccc(NC(=O)c2oc3c(c2C)-c2nn(Cc4ccc(C)cc4)cc2CC3)cc1 | 21.8
CC(=O)N1CCC(N(C(=O)Nc2ccccc2)C2CCCC2)CC1 | 0
COc1cc(NC(=O)COc2cc(C)c(Cl)c(C)c2)ccc1NC(=O)c1cc2ccccc2o1 | 16.5
COc1ccc(NC(=O)c2ccc(CSc3ccccn3)cc2)cc1 | 0
CCCCS(=O)CSc1nc(-c2cccs2)cc(-c2ccccc2)c1C#N (stereo not drawn) | 0
O=S(=O)(NC1CCCCC1NC1CCCCC1)c1ccccc1 (stereo not drawn) | 0
CC1OC(OC2C(O)C(C)OC(OCC3OC(OC4C(C)OC(Oc5cc(O)c6c(=O)c(O)c(-c7ccc(O)c(O)c7)oc6c5)C(O)C4O)C(O)C(O)C3OC(=O)/C=C/c3ccc(O)cc3)C2O)C(O)C(O)C1O (stereo not drawn) | 0
COc1ccc(C(=O)NC(=S)Nc2ccc3[nH]c(=O)[nH]c3c2)cc1OC | 0
Cc1cc(-c2noc(-c3cc(C)on3)n2)no1 | 0
N#Cc1c(C(F)(F)F)cc(-c2cccs2)nc1SCC(=O)c1ccccc1 | 0
CCCCCCN(CCCCCC)C(=O)Cc1c(-c2ccc(F)cc2)[nH]c2ccccc12 | 0
O=C1CC(=Nc2ccc(F)c(C(F)(F)F)c2)c2ccccc2C1=O | 0
c1ccc(-c2nc(C34CC5CC(CC(C5)C3)C4)cs2)cc1 | 0
Oc1ccc(/C=N/c2nccs2)cc1 | 0
Nc1cc(C(F)(F)F)ccc1Oc1ccc(C2CCCCC2)cc1 | 11.4
SMILES | A1 inhib
CCn1c2c(c3cc(C4CCCCC4)ccc31)CCCC2=O | 0
c1ccc(C(c2ccccc2)N2CCN(CCCc3c[nH]c4ccccc34)CC2)cc1 | 0
Cc1[nH]c2ccccc2c1C(O)c1cccnc1 (stereo not drawn) | 0
Cc1ccc(NC(=O)c2oc3ccc(S(=O)(=O)N4CCCC4)cc3c2C)cc1C | 0
c1ccc2[nH]c(-c3nc4ccccc4s3)nc2c1 | 0
O=C(CCn1c(SCc2cccc(F)c2)nc2ccccc2c1=O)NCCc1ccccc1 | 19.4
FC(F)(F)c1[nH]nc(-c2ccccc2)c1C12CC3CC(CC(C3)C1)C2 | 11.0
Cc1cc(C)cc(NC(=O)c2cc3ccccc3o2)c1 | 0
O=C(CSc1nc2ccccc2c(=O)n1CCc1ccccc1)NCCc1ccccc1 | 0
CCCc1nc(N)c(C#N)c(-c2ccccc2)c1CC | 0
CCN(C(=O)CC(C)C)C1CCCCC1 | 0
N#Cc1c(N)nc(SCC(=O)c2ccc3ccccc3c2)c(C#N)c1-c1cccc(F)c1 | 0
CC(=O)NCCSc1nc(-c2cccs2)cc(-c2ccc(F)cc2)c1C#N | 10.5
C=C[C@@]1(C)C[C@@]2(OC[C@@]3(C)O[C@@H]23)Oc2c1c(=O)oc1cccc(C)c21 | 0
CCOC(=O)C(N)Cc1ccccc1 (stereo not drawn) | 0
CCc1ccc(Sc2cc(C(=O)NCC3CCCO3)c3ccccc3n2)cc1 (stereo not drawn) | 0
CNC(=O)Cn1cc2c(n1)-c1c(oc(C(=O)N3CCCC3)c1C)CC2 | 0
CCOC(=O)c1cc(-c2ccccc2)sc1NC(=O)CCN1CCN(CC)CC1 | 11.6
COc1ccc(C(=O)NC(=O)c2ccccc2O)cc1OC | 0
COc1ccc(OC)c(/C=N/N2C(=O)C3C(C2=O)C2C=CC3C23CC3)c1 (stereo not drawn) | 0
Cc1ccccc1NC(=O)C1CCN(C(=O)c2cc3sccc3n2Cc2ccc(F)cc2)CC1 | 0
COCC(=O)Nc1cc(Sc2ccccc2)ccc1N=C(NC(C)=O)NC(C)=O | 0
CSc1c(-c2ccc(Cl)cc2)[nH]c2ccccc12 | 13.8
CCn1c2c(c3cc(Br)ccc31)CCCC2=O | 0
CC(C)Oc1ccc(-c2nn(-c3ccccc3)cc2/C=C(\C#N)S(=O)(=O)c2ccccc2)cc1 | 0
SMILES | A1 inhib
CCOC(=O)c1ccc(NC(=O)c2ccc(C(C)(C)C)cc2)cc1 | 0
Cc1ccc(-c2cc(=O)[nH]c3ccccc23)cc1 | 0
O=C1Cc2c([nH]c3ccc([N+](=O)[O-])cc23)-c2ccccc2N1 | 10.0
O=C(Oc1ccc(C2SCCS2)cc1)C1CCCCC1 | 0
O=C(NCCCN1CCOCC1)NC1(c2ccccc2)CC1 | 0
CC(=O)O[C@@H]1[C@@H](O)[C@H](C)O[C@@H](Oc2c(-c3ccc(O)cc3)oc3cc(O[C@@H]4O[C@@H](C)[C@H](O)[C@@H](O)[C@H]4O)cc(O)c3c2=O)[C@@H]1O | 0
